# Measured values published in ChEMBL document CHEMBL4513216, “Probing the Open Global Health Chemical Diversity Library for Multistage-Active Starting Points for Next-Generation Antimalarials” (ACS Infect Dis, 2020).
# The campaign covered roughly 65,000 compounds. About 2,100 (3.2%) showed an effect of 50% or more. The median lay at about -52%. The sample as a whole holds a higher share of strong results than the screen did.
# Tested on: Plasmodium falciparum
# Experiment: Screen against P. falciparum Asexual Blood Stage (ABS), at 5uM
# Format: functional, Dd2
# Conditions: tested at 5 uM
row,SMILES,INHIBITION
1,O=C(Nc1ccccc1)C1=NOC2(CCNCC2)C1,-53.9%
2,CC(Cn1ccnc1)NS(=O)(=O)c1ccc(C#N)c(Cl)c1 (stereo not given),-24.8%
3,CC(C)CN1CCCC2(CCN(c3ccc(C#N)cn3)C2)C1 (stereo not given),9.73%
4,CN(c1ncccc1C#N)C1CCN(CCc2ccccn2)CC1,20.6%
5,CN(CCc1cccc2ccccc12)Cc1nc(N)nc(N(C)C)n1,92.2%
6,COc1ccc(C2SCC(=O)Nc3n[nH]cc32)c(OC)c1OC (stereo not given),-164%
7,c1cncc(N2CC[C@@H]3CN(CC4CC4)C[C@@H]3C2)c1,6.94%
8,CC(Cn1cccn1)NCC(=O)NCCc1cccs1 (stereo not given),-8.14%
9,Cn1cc(C2=CCN(CCCOc3ccc(C(N)=O)cc3)CC2)cn1,-64.5%
10,CN(C)CCCn1ccnc1C1CCCN(c2ncc(Cl)cc2F)C1 (stereo not given),84.4%
11,CCC(O)CN1CCN(C(=O)Cc2ccc(C)nc2)CC1 (stereo not given),36.3%
12,O=C([C@@H]1C[C@@H]2CCN(Cc3ccccn3)C[C@H]2O1)N1CCCO1,-36.6%
13,Cc1cccc(C)c1Nc1noc2c1CN(C(=O)c1cn(C)cn1)CC2,88.3%
14,CCc1ccc(CN2CCN(C)c3ncccc3C2)o1,-114%
15,CC(C)c1cc(N2CCCC3(CCN(C)C3)C2)ncn1 (stereo not given),-28.1%
16,CC(C)(C)n1ncc2c1NC(=O)CSC2c1ccsc1 (stereo not given),-82.3%
17,Cc1ccc2nc(C)c(C)c(C(=O)N[C@H]3COC[C@@H]3N3CCCC3)c2c1,-47.2%
18,O=C(c1cc2ccccc2[nH]c1=O)N1CCC2(CCCNC2)C1 (stereo not given),-49.9%
19,O=C1CSC(c2ccsc2)c2sccc2N1 (stereo not given),-15.7%
20,Fc1ccc(F)c(CN2CCC(c3cc4ncccc4cn3)CC2)c1,76%
21,CN1CCC2(CCN(C(=O)c3cccnc3)C2)C1 (stereo not given),-11.5%
22,c1cncc(CN2CCN3C[C@H](Oc4cncnc4)C[C@H]3C2)c1,-155%

row,SMILES,INHIBITION
1,O=C(Nc1cccnc1)[C@H]1C[C@@H]2CCN(Cc3nccs3)C[C@@H]2O1,-177%
2,Cc1nc(O)cc(CN2CC=C(c3cnn(C(C)(C)C)c3)CC2)n1,-58.8%
3,O=C(C1CC1)N1CCOC2(CCNCC2)C1,-22.2%
4,O=S1(=O)N(c2ccccc2)C[C@H](O)[C@]12CCNC2,-88.5%
5,CC[C@H](C)[C@@H](CO)NC(C)Cc1ccc(Cl)cc1 (stereo not given in full),18.9%
6,c1cncc(N2CCCC3(CN(Cc4cccs4)CCO3)C2)c1 (stereo not given),-22.7%
7,CN1CCCC1CNC(=O)CCCOc1ccc(Cl)cc1 (stereo not given),78.2%
8,Cc1noc(C)c1CN1C[C@@H]2COC[C@@H](C(=O)N3CCCO3)[C@@H]2C1,-40.4%
9,Cc1noc(C)c1CN1CCCC2(C1)CN(c1nccs1)CCO2 (stereo not given),18.6%
10,CCc1nc(CNC(C)Cn2cccn2)cs1 (stereo not given),-78.5%
11,c1cncc(O[C@H]2CC[C@H]3[C@H]2OCCN3C2CCC2)c1,-27.2%
12,O=C(N1CCOCC1)N1CCC2(CCNC2)C1 (stereo not given),-12.3%
13,O=C1CSC(c2ccc(Cl)cc2Cl)c2c(n(C3CCOCC3)[nH]c2=O)N1 (stereo not given),-37.1%
14,Cc1nc(C2(NCC(=O)NC(=O)Nc3ccccc3)CCCCC2)no1,-126%
15,CC(C)OCCNC1(c2ccc(Cl)cc2)CCOCC1,37.7%
16,CCn1ccnc1CN1CCN(C(C)C)CC1C (stereo not given),-35.9%
17,c1cc(COC[C@@]23CCC[C@@H]2CN(C2CCOCC2)C3)ccn1,-24.5%
18,COc1ccc(F)c(CN2CCCC(O)(CNC3CCCCC3)C2=O)c1 (stereo not given),70.3%
19,O=C(Cc1ccc(F)cc1)N1CCN(CC(O)C2CC2)CC1 (stereo not given),1.79%
20,Cc1cccc(CN2CC[C@@H]3[C@@H]2CCN3Cc2cccs2)n1,29.9%
21,CCOc1ncccc1C(=O)N1CCN(C)C2(CCN(C)CC2)C1,10.3%
22,CNc1nc(C)cc(NC2CCCN(C3Cc4ccccc4C3)C2)n1 (stereo not given),89.5%

row,SMILES,INHIBITION
1,Cc1csc(CN2CCC[C@]3(C[C@@H](Oc4ccccn4)CO3)C2)n1,-213%
2,CC(=O)N(c1ccc(C)cc1)c1nc(CN2CCCC(C)C2)cs1 (stereo not given),83.2%
3,O=S1(=O)c2ccccc2OCC2(CCN(CCO)CC2)CN1CC1CC1,76.9%
4,Cc1cccc(CN2C[C@@H]3OCCN(C)[C@@H]3C2)n1,-14.4%
5,CCOCCNC1(c2ccc(Cl)cc2)CCOCC1,27.1%
6,c1ccc(N2CC[C@@H]3CN(Cc4ccncc4)CCO[C@@H]3C2)cc1,-57.3%
7,COCCC1(CNC(=O)Nc2ccnc(C)c2)CCCC1,72.6%
8,CN(C)CCN1CC2(CCCN(c3ncc(Cl)cc3F)C2)CCC1=O (stereo not given),82.8%
9,O=C(CC1CC1)N[C@@H]1CN(Cc2cccnc2)C[C@@H]2CCCO[C@@H]21,-42.5%
10,Cc1ccc(N2CCO[C@H]3CN(Cc4ccncc4)C[C@H]32)nn1,-111%
11,CC(Cn1cccn1)NCc1nc(-c2ccco2)no1 (stereo not given),-82%
12,O=C(c1cscn1)N1CCC2(CN(Cc3ccncc3)C2)C1,-48%
13,O=C(C1CC=CC1)N1CCC2(CC1)CNCCO2,-57.4%
14,Fc1ccc(CNC2CCN(CCc3ccncc3)CC2)cc1F,89.8%
15,Cc1cnc(N2CCCC3(CCCN(C)C3)C2)nc1 (stereo not given),-9.73%
16,Cc1noc(C)c1CNCc1ccccc1N(C)C1CCN(C)CC1,73.6%
17,CO[C@H]1CNC[C@@H]1NC(=O)c1cc(C)nc2c(C)cc(C)cc12,75.1%
18,O=C1N(c2ccsc2)CCC12CCCN(Cc1cccnc1)C2 (stereo not given),-28.4%
19,Cc1nc(CC(=O)N2CCN(Cc3ccc(C#N)cc3)CC2)cs1,-11.175%
20,Cc1nn(-c2ncccn2)c2c1C(c1cnn(C)c1C)SCC(=O)N2 (stereo not given),-1.18%
21,Cn1cccc1C(=O)N1C[C@H]2CN(Cc3cccnc3)C[C@H]2C1,31.3%
